PKM2 activator: increases activity of human pyruvate kinase M2; Potency, µM (doses to about 57.5 µM), inactives show top-dose activation, hits mostly activators; hit rate 0.34% among 260,000; purified PKM2, Kinase-Glo ATP luminescence, activation; response scale: 0% is enzyme alone, no compound; P14618; AID 1631; further: potency means the concentration at half of the fitted maximal effect; on the % scale 0 is the no-effect control and ±100 the full control effect; nearly all actives have a fitted effect of over 55% in size
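ATP formation by purified human PK-M2, quantified via coupled luciferase luminescence after 1 h at room temperature with 0.1 mM ADP and 0.5 mM PEP final.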
TRPML1 ag: agonists of human TRPML1 channel. Q9GZU1. TRPML1-expressing cells, Ca2+ dye fluorescence, FDSS. activation, % (test concentration not listed). hit rate 0.12% among 410,000; in the data active means activation above about 50%; inconclusive means mostly about 30% to 49%; further: 0% is about no effect
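In this qHTS format, compounds were pin-transferred onto Ca8-dye-loaded TRPML1-DL cells induced with Tet overnight, and intracellular Ca2+ fluorescence was recorded kinetically for 110 s after a 10 s baseline. A subsequent 4uM final 54-4 (EC80) addition followed by a second 110 s read served as the antagonist phase.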
BRCA1 expr up: increases BRCA1 expression. Potency, µM (highest dose often 46.1 µM), inactives show at the top dose activation, actives largely listed as activators. MCF7-BRCA1-FFLuc reporter, luminescence, 48 h; response scale: scaled: vehicle 0%, 10 µM genistein 100%. hit rate 1.1% among 380,000; further: potency means the concentration at half of the fitted maximal effect; nearly all actives have a fitted effect of over 80% in size
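Activators of BRCA1 expression were detected as increased firefly luciferase luminescence in engineered MCF7 cells after 48 h compound incubation. Signals were scaled to genistein 10 microM as full activation.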
TSG101-PTAP inh: blocks PTAP/TSG101 interaction to inhibit HIV-1 budding; Q99816; Fluorescence polarization, FITC-PTAP peptide / Tsg101 binding; Potency, µM (doses to about 115 µM), for the others: at the top dose activity change, negative = inhibition, actives largely listed as inhibitors; 340,000 tested, under 10 active; AID 493005; active means well fitted inhibition curve with a large enough effect in the main read-out, with a control signal flat, not every such curve was filed as active; inconclusive means small, poorly fitted or top-dose-only effect, or effect the other way, or a change in a side signal; inactive means no such curve, though single readings can be large or run the other way; further: potency means the concentration at half of the fitted maximal effect; % of control where 0% means no effect
Target sequence (Q99816 whole entry, looked up): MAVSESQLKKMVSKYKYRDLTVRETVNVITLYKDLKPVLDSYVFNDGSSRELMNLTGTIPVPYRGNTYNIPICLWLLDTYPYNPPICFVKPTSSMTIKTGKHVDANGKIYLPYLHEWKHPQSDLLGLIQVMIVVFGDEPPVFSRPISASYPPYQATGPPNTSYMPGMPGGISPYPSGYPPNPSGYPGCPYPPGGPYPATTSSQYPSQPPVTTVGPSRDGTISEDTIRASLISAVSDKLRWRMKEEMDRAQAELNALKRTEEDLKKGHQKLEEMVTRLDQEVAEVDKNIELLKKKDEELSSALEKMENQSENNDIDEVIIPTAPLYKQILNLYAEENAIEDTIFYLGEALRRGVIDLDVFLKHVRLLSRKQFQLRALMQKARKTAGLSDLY
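Tsg101 binding domain (10 uM final) was mixed with compound and a FITC-labeled PTAP peptide (50 nM final) in HEPES pH 7.5 buffer with NaCl, Tween 20, EDTA and TCEP; fluorescence polarization was read after 20 min at r.t.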
TRPML1 inh: blocks the human TRPML1 channel | Q9GZU1 | TRPML1-inducible cells, Ca2+ dye fluorescence, FDSS; hits give low values; inhibition of EC80 agonist-evoked calcium signal | activity change, negative = inhibition, % (no concentration beside the values) | hit rate 0.02% among 390,000; in the data active means activity change below about -50%; inconclusive means between about -30% and that limit;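 further: stimulus is agonist 54-4 at its EC80 concentration; on the % scale 0 is the no-effect control and ±100 the full control effect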
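Calcium fluorescence in TRPML1-DL cells induced overnight with Tet: a 110 s read after compound pin addition, then a 110 s antagonist read after challenge with 54-4 at 4 uM final (EC80).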
IL-2 act: activators of IL-2. hit rate 0.065% among 360,000. IL-2 activation reporter assay, cell-based qHTS; stimulated with anti-CD3/CD4/CD28 beads; in transgenic mouse T cells. activation, % (series mostly up to about 46 µM); in the data active means activation above about 50%; inconclusive means mostly about 30% to 49%; further: 0% is about no effect
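Readout: EGFP and DsRed signals by fluorescent plate cytometry. Unstimulated transgenic mouse T cells received compound 60 min before antibody-bead stimulation, then incubated 18 h at 37 degrees C.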
HeLa viability: reduces HeLa cell viability in PKM2 activator counter-screen. activity change, negative = cytotoxicity, % at 57.5 µM. 230 tested, under 10 active. shares compounds with PKM2 activator. HeLa viability, CellTiter-Glo ATP luminescence, 24 h. AID 1898; further: % of control where 0% means no effect
The depositor's hits bear a star; u = inconclusive; x = no result shown; [ ] = another dose, or the depositor's remark. Compounds with a hit are over-represented: about 1.3% of the library has one in this group of screens. Unless noted, the call rests on the fitted dose curve; in most records, active means well fitted curve in the direction sought with a large enough effect; inconclusive means small, poorly fitted or top-dose-only effect, or another doubt; inactive means no such curve, though single readings can be large; an effect the other way counts as inactive or inconclusive.

SMILES	PKM2 activator	TRPML1 ag	BRCA1 expr up	TSG101-PTAP inh	TRPML1 inh	IL-2 act	HeLa viability
CCN(C(=O)c1oc2ccc(S(=O)(=O)N3CCCCCC3)cc2c1C)c1ccccc1	x	0	x	x	21	x	x
Cc1cc2c(s1)c1cnn(Cc3ccc(F)c(F)c3F)c(=O)c1n2C	x	x	x	x	x	x	-18
CC(C)C(=O)Nc1nnc(COc2ccc(Cl)cc2)s1	1%	-1	5%	-3%	-8	2	x
CCOC(=S)NC(=O)c1sc2ccccc2c1Cl	7%	1	0%	-5%	15	-2	x
CCCc1nnc(NC(=O)CSc2nnc3c4ccccc4n(CC)c3n2)s1	x	0	x	x	11	x	x
Cc1ccc(C(=O)N2c3nc(-c4ccco4)nn3C3(CCCCC3)[C@@H]3CCCC[C@@H]32)cc1	x	2	x	x	0	x	x
COc1ccc(S(=O)(=O)N2CCc3cc(OC)c(OC)cc3C2)cc1	7.9µM*	1	19%	-5%	11	0	x
CC(C)c1ccc(S(=O)(=O)c2cc3cc(Br)ccc3oc2=O)cc1	0.56µM*	2	-88%	2%	-1	0	-12
COc1ccc(S(=O)(=O)N2CCN(S(=O)(=O)c3c(F)cccc3F)CC2)cc1	x	x	x	x	x	x	4
CCn1nnnc1-c1ccc(OC)c(S(=O)(=O)NCc2ccccc2)c1	7%	1	-6%	-1%	-6	-1	x
COc1ccc(NC(=O)Cn2c(=O)oc3cc(S(=O)(=O)N4CCCC4)ccc32)cc1OC	x	0	x	x	-29	x	x
COc1cc2c(NC3CCN(C)CC3)nc(N3CCCN(C)CC3)nc2cc1OCCCC(C)C	x	-1	-70%	x	x	x	x
COc1ccc(C2CC(=O)N(Cc3ccccc3)c3c2c(C)nn3-c2nc(C)cc(C)n2)c(OC)c1 (stereo not given)	x	-1	x	x	-27	x	x
Cn1c2cc(S(C)=O)sc2c2cnn(Cc3ccccc3F)c(=O)c21 (stereo not given)	x	x	x	x	x	x	10
Cc1ccc(Sc2c(C)nn(C(=O)COc3ccc(F)cc3)c2C)cc1	x	3	x	x	-14	x	x
C[C@H]1CN(S(=O)(=O)c2c(F)cccc2F)CCN1S(=O)(=O)c1ccc2c(c1)OCCO2	x	x	-15%	0%	x	1	0
CC(N=c1ccccn1C(=O)Nc1ccc(F)cc1)c1ccco1 (stereo not given)	0%	1	25%	-3%	3	-3	x
O=C1CN(S(=O)(=O)c2c(F)cccc2F)CCN1S(=O)(=O)c1ccc2c(c1)OCCO2	x	x	x	x	x	x	0
c1ccc2c(SCc3cn4ccccc4n3)nncc2c1	4.5µM*	0	79%	-8%	4	0	-13
Cn1nc(-c2ccccc2F)c2cc(C(=O)N3CCN(c4ccccc4F)CC3)sc21	x	0	x	x	1	x	x
Cc1ccc(C(=O)NCCSC(C)(C)C)cc1	1%	-1	31%	-1%	-9	-1	x
COc1cc(SC)ccc1C(=O)Nc1ccc(C)cc1	2%	-2	39%	0%	5	-5	x
O=C(Cc1cccs1)N1CCCC(c2nc3c(nnn3Cc3cccc(Cl)c3)c(=O)[nH]2)C1 (stereo not given)	16µM*	0	-29%	-6%	0	-2	-12
COc1ccc(OC)c2c(/C=C/c3c(C)[nH]c4ccccc34)ccnc12	x	1	x	x	x	x	x
N/C(=C\c1ccccc1)c1ccncc1	x	6	44%	x	x	x	x
SMILES	PKM2 activator	TRPML1 ag	BRCA1 expr up	TSG101-PTAP inh	TRPML1 inh	IL-2 act	HeLa viability
Cc1cc(CN(C)C(=O)CCc2nnc(Cc3cccc(C(F)(F)F)c3)o2)on1	6%	1	u	-6%	4	0	x
COc1ccc2[nH]c(=O)c(-c3noc(-c4ccccc4)n3)cc2c1	11µM*	1	5.6µM*	-7%	-8	1	-27
Cc1oc(-c2ccc(-c3ccccc3)cc2)nc1CN1CCN(CC(=O)N(C)C)CC1	1%	0	8.9µM*	-3%	3	0	x
Cc1cc(=O)[nH]c2ccc(S(=O)(=O)Nc3ccc(O)cc3)cc12	2.2µM*	x	-2%	-4%	x	1	-6
COc1ccc(N=Nc2ccc(CO)cc2)cc1	x	-1	u	0%	11	-4	x
Cc1cc(CN(C)C(=O)c2ccc3nc(Cc4ccccc4F)oc3c2)n[nH]1	2%	0	-12%	-5%	6	-3	x

Screens (PubChem)
